Test [1] addresses Rap guanine nucleotide exchange factor 3 (Homo sapiens) (UniProt O95398). The test can be described thus: Confirmatory qHTS for antagonist of cAMP-regulated guanine nucleotide exchange factor 3 (EPAC1) (AID 1645880). Also: nearly all actives have a fitted effect of over 55% in size. Also: potency is read from the fitted curve at half-maximal effect. Summed up: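 Released BODIPY-GDP fluoresces less than Rap1-bound BODIPY-GDP; the signal is followed at 480/540 nm at 5-min intervals over 30 min, after 5 min at room temperature. Reactions contain 100 nM EPAC1, 250 nM RAP1B-BODIPY-GDP and 50 uM GDP; results are normalized to ATA and DMSO.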
For orientation: Quantitative high-throughput screening tests each substance at several concentrations.

For test [2] the target is unchanged. The test can be described thus: Confirmatory qHTS for agonist of cAMP-regulated guanine nucleotide exchange factor 3 (EPAC1) (AID 1645881).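 Also: EPAC1 catalysed release of BODIPY-GDP from Rap1B seen as fluorescence loss; 100% = effect of cAMP agonist control; nearly all actives have a fitted effect of over 75% in size.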
Test [3] has as its target Rap guanine nucleotide exchange factor 4 (Homo sapiens) (UniProt Q8WZA2). The test can be described thus: Confirmatory qHTS for agonist of cAMP-regulated guanine nucleotide exchange factor 4 (EPAC2) (AID 1645884).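 Also: nucleotide exchange releases bodipy-GDP from Rap1 and this lowers its fluorescence; % is scaled to controls: 0 for no effect and ±100 for the full control effect; nearly all actives have a fitted effect of over 65% in size.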
For test [4] the target is unchanged. The test can be described thus: Confirmatory qHTS for antagonist of cAMP-regulated guanine nucleotide exchange factor 4 (EPAC2) (AID 1645885). Also: nearly all actives have a fitted effect of over 25% in size. Also: potency is read from the fitted curve at half-maximal effect. As to activity change, negative = inhibition: % is scaled to controls: 0 for no effect and ±100 for the full control effect.
In test [5] the target is Rap guanine nucleotide exchange factor 3 (Homo sapiens) (UniProt O95398). The experiment in a line: Counterscreen qHTS for antagonist of cAMP-regulated guanine nucleotide exchange factor 3 (EPAC1) (AID 1645888). Also: % of control where 0% means no effect. Summed up:
(§1)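 Rap1B-BODIPY-GDP 250 nM + GDP 50 uM; cpds 7-pt, final 9.74 nM–152 uM (activator mode) or from 7.32 nM upwards (inhibitor mode); RT; FI 480/540 nm at 5 and 30 min, then ± cAMP, reread.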

Test [6] has the same target. The experiment in a line: Counterscreen qHTS for agonist of cAMP-regulated guanine nucleotide exchange factor 3 (EPAC1) (AID 1645889). Also: % of control where 0% means no effect; nearly all actives have a fitted effect of over 40% in size. Summed up:
as §1

Results filed as inconclusive are left out. Values without a mark were called inactive. Activity calls are given as the source filed them. Calls follow the shape of the dose curve; as a rule, active = well fitted curve in the direction sought with a large enough effect; inconclusive = small, poorly fitted or top-dose-only effect, or another doubt; inactive = no such curve, though single readings can be large; an effect the other way counts as inactive or inconclusive.

Chain of Rap guanine nucleotide exchange factor 3 (Homo sapiens) (O95398 whole entry, looked up): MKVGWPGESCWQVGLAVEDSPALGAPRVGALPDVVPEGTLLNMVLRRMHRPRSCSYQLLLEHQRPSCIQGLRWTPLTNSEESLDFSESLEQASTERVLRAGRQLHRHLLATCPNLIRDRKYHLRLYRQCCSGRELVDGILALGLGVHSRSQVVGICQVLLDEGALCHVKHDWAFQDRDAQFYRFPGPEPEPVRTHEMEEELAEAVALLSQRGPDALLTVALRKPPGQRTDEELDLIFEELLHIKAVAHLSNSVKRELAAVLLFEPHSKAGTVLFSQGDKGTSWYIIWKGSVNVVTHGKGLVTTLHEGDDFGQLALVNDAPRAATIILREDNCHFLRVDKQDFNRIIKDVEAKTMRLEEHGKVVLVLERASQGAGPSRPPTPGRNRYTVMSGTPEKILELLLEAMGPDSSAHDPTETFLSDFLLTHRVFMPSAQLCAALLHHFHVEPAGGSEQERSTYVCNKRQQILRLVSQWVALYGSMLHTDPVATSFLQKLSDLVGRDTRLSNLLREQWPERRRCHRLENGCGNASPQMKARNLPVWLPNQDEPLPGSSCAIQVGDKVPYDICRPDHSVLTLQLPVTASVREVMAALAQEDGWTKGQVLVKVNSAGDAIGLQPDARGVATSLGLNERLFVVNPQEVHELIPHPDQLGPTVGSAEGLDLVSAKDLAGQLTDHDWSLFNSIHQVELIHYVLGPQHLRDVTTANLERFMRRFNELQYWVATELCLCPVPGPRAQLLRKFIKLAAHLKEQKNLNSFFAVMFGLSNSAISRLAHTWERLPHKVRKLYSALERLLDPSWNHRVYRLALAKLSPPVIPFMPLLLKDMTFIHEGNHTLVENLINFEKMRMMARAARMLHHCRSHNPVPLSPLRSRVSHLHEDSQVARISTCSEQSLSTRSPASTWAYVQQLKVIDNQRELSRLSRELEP
Chain of Rap guanine nucleotide exchange factor 4 (Homo sapiens) (Q8WZA2 whole entry, looked up): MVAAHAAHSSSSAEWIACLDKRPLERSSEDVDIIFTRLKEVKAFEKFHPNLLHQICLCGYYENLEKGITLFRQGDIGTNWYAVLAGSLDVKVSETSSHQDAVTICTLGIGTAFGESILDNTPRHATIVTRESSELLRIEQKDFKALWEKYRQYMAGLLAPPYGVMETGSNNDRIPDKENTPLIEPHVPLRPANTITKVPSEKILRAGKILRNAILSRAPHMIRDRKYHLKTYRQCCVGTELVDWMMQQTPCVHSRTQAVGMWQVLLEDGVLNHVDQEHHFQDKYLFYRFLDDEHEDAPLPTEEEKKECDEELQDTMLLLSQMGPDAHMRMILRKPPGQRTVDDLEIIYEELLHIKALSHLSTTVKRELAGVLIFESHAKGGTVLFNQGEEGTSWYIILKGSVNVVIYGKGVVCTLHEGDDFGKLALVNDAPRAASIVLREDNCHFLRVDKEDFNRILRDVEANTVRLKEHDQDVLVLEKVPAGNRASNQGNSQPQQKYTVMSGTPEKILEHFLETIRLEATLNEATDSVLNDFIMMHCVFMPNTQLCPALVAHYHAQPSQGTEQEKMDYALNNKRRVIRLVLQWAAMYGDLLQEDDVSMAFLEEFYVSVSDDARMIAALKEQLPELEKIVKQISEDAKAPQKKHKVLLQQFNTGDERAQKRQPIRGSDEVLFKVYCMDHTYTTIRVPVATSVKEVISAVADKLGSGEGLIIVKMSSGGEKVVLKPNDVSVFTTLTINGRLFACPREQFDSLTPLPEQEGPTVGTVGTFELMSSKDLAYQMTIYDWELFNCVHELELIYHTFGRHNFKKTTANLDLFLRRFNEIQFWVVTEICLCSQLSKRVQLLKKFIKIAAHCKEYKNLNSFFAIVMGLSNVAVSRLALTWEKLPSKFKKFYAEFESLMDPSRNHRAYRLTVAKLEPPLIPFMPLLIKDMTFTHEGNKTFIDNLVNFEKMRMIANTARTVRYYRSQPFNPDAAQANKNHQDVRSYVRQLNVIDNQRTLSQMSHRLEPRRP

Regarding `CC(C)(C(=O)N1CCC1(C)C(=O)NS(=O)(=O)c1ccccc1Cl)c1ccccc1` (stereo unspecified), the Potency result in test [1], in test [2] and in test [4] was “inactive” throughout. In addition, the activation was 3.96% [at 17.1 µM, percent relative to cAMP agonist control] in test [3] and 1.99% [at 30.8 µM] in test [6]. The activity change, negative = inhibition in test [5] is 0.723% [at 30.8 µM].
Take `N#Cc1c(-c2ccccc2)nc(SCc2cccc(Cl)c2)[nH]c1=O`: the Potency in test [1] was 67.5 µM (active); in test [4] it was 37.9 µM (active). The Potency result in test [2], in test [3], in test [5] and in test [6] was “inactive” in each case.
With `COc1cccc(-n2nnc3c(=O)n(C/C=C/c4ccccc4)cnc32)c1`, the Potency result in test [1], in test [2] and in test [4] was “inactive” each time. In addition, the activation in test [3] is 6.54% [at 17.1 µM, percent relative to cAMP agonist control]; in test [6] it was 17.3% [at 30.8 µM]. For the same molecule, the activity change, negative = inhibition in test [5] is 2.95% [at 30.8 µM].
For `COc1ccc(OC)c(NC(=O)Cc2c(C(=O)O)n(C)c3ccc(C)cc23)c1`, the Potency result in test [1], in test [2], in test [3], in test [4], in test [5] and in test [6] was “inactive” throughout.
As for `CCSc1nc2ccccc2c(OCc2ccccc2Cl)c1C(=O)OC`, the Potency entry in test [1], in test [2], in test [3], in test [4], in test [5] and in test [6] was “inactive” in each case.
Consider `Cc1ccc(N2NC(=O)/C(=C\c3cc4c(cc3[N+](=O)[O-])OCO4)C2=O)cc1C`, for which the Potency in test [1] is 75.7 µM (active). Moreover, the Potency result in test [2], in test [3], in test [4], in test [5] and in test [6] was “inactive” in each case.
For the molecule `COc1ccc(N2CCN(C(=O)COC(=O)COc3cc(C)cc(C)c3)CC2)cc1`, the Potency entry in test [1], in test [2] and in test [4] was “inactive” in each case. The activation was 0.676% [at 17.1 µM, percent relative to cAMP agonist control] in test [3] and -0.0753% [at 30.8 µM] in test [6]. In addition, the activity change, negative = inhibition in test [5] was -19.2% [at 30.8 µM].
With `CCCCC(=O)N(c1ccc(C(=O)O)cc1)c1nc(-c2ccc(Cl)cc2)c(CC)s1`, in test [1], the Potency was 50.1 µM (active). Besides, the Potency entry in test [2] and in test [4] was “inactive” throughout. Also, the activation in test [3] was 5.89% [at 17.1 µM, percent relative to cAMP agonist control]; in test [6], 19.6% [at 30.8 µM]. In addition, the activity change, negative = inhibition in test [5] was -5.84% [at 30.8 µM].
As for `O=C(O)C1CSC(c2ccco2)N1` (stereo unspecified), the Potency entry in test [1], in test [2] and in test [4] was “inactive” in each case. Besides, the activation is 15.3% [at 17.1 µM, percent relative to cAMP agonist control] in test [3] and 2.32% [at 30.8 µM] in test [6]. For the same molecule, in test [5], the activity change, negative = inhibition is -26.6% [at 30.8 µM].
Turning to `CCc1nc2c(OCc3ccc(C#N)cc3)cccn2c1N(C)C(=O)c1ccc(C)cc1`, the Potency entry in test [1], in test [2], in test [3], in test [5] and in test [6] was “inactive” each time. Further, the Potency in test [4] is 19 µM (active).
On to `O=C(O)c1ccc(N/N=C/c2ccc3c(c2)OCO3)cc1`, for which the Potency entry in test [1], in test [2], in test [3], in test [5] and in test [6] was “inactive” throughout. Moreover, the Potency in test [4] is 33.8 µM (active).
For the molecule `O=C(CCCCCl)Nc1c2c(nc3ccccc13)CCC2`, the Potency entry in test [1], in test [2] and in test [4] was “inactive” each time. Moreover, the activation was 1.22% [at 17.1 µM, percent relative to cAMP agonist control] in test [3] and -2.96% [at 30.8 µM] in test [6]. In addition, the activity change, negative = inhibition in test [5] was -8.13% [at 30.8 µM].
Consider `CCOC(=O)c1sc(N=NC2=C(O)CCCC2=O)c(C(=O)OCC)c1C`, for which, in test [1], the Potency is 8.91 µM (active). The Potency entry in test [2] and in test [4] was “inactive” in each case. Also, the activation in test [3] is -2.58% [at 17.1 µM, percent relative to cAMP agonist control]; in test [6], 6.27% [at 30.8 µM]. The activity change, negative = inhibition in test [5] was -17% [at 30.8 µM].
In the case of `C=CCOc1ccc(/C=C2\SC(=S)N(NS(=O)(=O)c3ccccc3)C2=O)cc1`, the results for the Potency in test [1] and in test [4] were 47.8 µM (active) and 42.6 µM (active), respectively. The Potency entry in test [2], in test [3], in test [5] and in test [6] was “inactive” each time.
For the molecule `Cc1cccc(CN2[C@@H](CC(C)C)COCCS2(=O)=O)c1`, the Potency entry in test [1], in test [2], in test [3], in test [4], in test [5] and in test [6] was “inactive” in each case.
On to `COc1cc(/C=C2/C(=O)NN(c3ccc(C)c(Cl)c3)C2=O)cc([N+](=O)[O-])c1O`, for which, in test [1], the Potency is 8.49 µM (active). Besides, the Potency entry in test [2], in test [3], in test [4], in test [5] and in test [6] was “inactive” throughout.
Consider `CC(C)CC(C(=O)NC1CCCCC1)N(Cc1ccccc1)C(=O)c1snc(C(N)=O)c1N` (stereo unspecified), for which the Potency result in test [1], in test [2] and in test [4] was “inactive” throughout. Also, the activation in test [3] was 1.37% [at 17.1 µM, percent relative to cAMP agonist control]; in test [6], 19% [at 30.8 µM]. The activity change, negative = inhibition in test [5] was -17.8% [at 30.8 µM].
`CC(C)CNC(=O)c1c(-c2ccccc2)c(-c2ccccc2)nn(C)c1=O`: the Potency entry in test [1], in test [2], in test [3], in test [5] and in test [6] was “inactive” in each case. Also, in test [4], the outcome was “inactive [at 12.7 µM]”.
Take `COc1cc(/C=C2\SC(=O)NC2=O)ccc1Oc1ccc([N+](=O)[O-])cc1[N+](=O)[O-]`: the Potency in test [1] is 42.6 µM (active). Also, the Potency result in test [2], in test [3], in test [4], in test [5] and in test [6] was “inactive” throughout.
Turning to `Cc1ccc(C2=NOC(=O)/C2=C\c2ccc(C)o2)cc1`, in test [1], the Potency was 75.7 µM (active). In addition, the Potency result in test [2], in test [3], in test [4], in test [5] and in test [6] was “inactive” each time.
For the molecule `O=C(C[n+]1cc(Br)cc2ccccc21)c1ccc(F)cc1`, the Potency entry in test [1], in test [2] and in test [4] was “inactive” in each case. Further, the activation in test [3] is 1.58% [at 17.1 µM, percent relative to cAMP agonist control]; in test [6], 21% [at 30.8 µM]. Moreover, the activity change, negative = inhibition in test [5] was 9.18% [at 30.8 µM].

Values taken from PubChem BioAssay (NCATS).
